According to PubChem BioAssay AID463173 (ICCB-Longwood Screening Facility, Harvard Medical School, 2010):
The campaign covered roughly 52,000 compounds. About 4,300 (8.3%) were called active. This excerpt belongs to a sample that is enriched for actives. Unmarked numbers belong to inactive results. Cut-off read from the data, not from the text of the source: active = survival mostly below about 52% (no sharp cut-off); inactive = mostly above about 56%.

The molecules below were run on DeltatarO mutant (assay: growth inhibition of S. aureus wild type versus tarO mutant, primary screen, teichoic acid synthesis inhibitors, RN4220, OD600 (AID 463173)). Details: OD600, 18 h, hits give low values, screened at 18.75 µg/mL (by protocol).

SMILES | survival
CC1CCN(C(=O)c2cnn(-c3ccc(Cl)cc3)c2C2CCN(C(=O)OC(C)(C)C)CC2)CC1 | 76%
Cc1ccc(NC(=O)CSc2nc3ccc(NC(=O)COc4ccc(C)cc4)cc3s2)cc1 | 83%
Cc1ccc(NC(=O)Cn2c(=O)n(-c3ccc(C)cc3)c(=O)c3c2cnn3C)cc1 | 63%
CN(c1ccc(Cl)cc1)S(=O)(=O)c1nnc(NC(=O)c2ccco2)s1 | 62%
CN1CCN(C(=O)C2CCN(S(C)(=O)=O)CC2)CC1 | 83%
CC(=O)Nc1nonc1-c1nnc(SCC(=O)Nc2ccc(C)c(Cl)c2)n1-c1ccccc1 | 49%
Cc1cccc(NC(=O)CSc2nc3c(c(=O)[nH]2)CN(Cc2ccc4c(c2)OCO4)CC3)c1C | 78%
CCOc1ccc(N(C)C(CNS(=O)(=O)c2ccccc2)c2ccccc2)cc1 (stereo not given) | 87%
COc1ccccc1C(=O)Nc1cc2c(cc1N1CCOCC1)n(C)c(=O)n2C | 136%
O=C1CC(c2ccc(Br)cc2)c2c(ccc3ccccc23)N1 (stereo not given) | 32% (active)
Cc1ccc(-c2nc(CCNC(=O)C(=O)Nc3ccc(C)c(C)c3)cs2)cc1 | 20% (active)
O=C(CCCSc1nc(-c2ccco2)cc(C(F)(F)F)n1)NC1CCCCC1 | 86%
COc1ccc2oc(=O)cc(CN3CCN(c4ccccc4F)CC3)c2c1 | 72%
Cc1cccc(N(CC(=O)Nc2cccc(Cl)c2C)S(C)(=O)=O)c1C | 61%
COc1ccc(C)cc1NC(=O)c1ccc2c(SCC(=O)O)c3c(nc2c1)CCCC3 | 77%
COc1ccc(NC(=O)CCCc2nnc3n(C(C)C)c(=O)c4sccc4n23)cc1Cl | 93%
O=S(=O)(c1cccc(Cl)c1)c1nnn2c1nc(NC1CCCCCC1)c1sccc12 | 106%
O=C(CSc1nnc(Cc2ccccc2)o1)N(c1ccccc1)c1ccccc1 | 78%
Cc1ccccc1-c1nnc(CN2CCN(c3ccccn3)CC2)o1 | 120%
COc1cccc(CNC(=O)c2cc3c(=O)n(Cc4cccnc4)ccc3nc2C)c1 | 144%
CCCN(C(=O)Cn1c(=O)oc2cc(Cl)ccc21)c1ccc(C(C)C)cc1 | 15% (active)
O=S(=O)(Nc1ccc(F)cc1F)c1ccc(Br)s1 | 22% (active)
Cc1cc(O)c(C(c2ccccc2Cl)N2CCCCC2)c(=O)n1Cc1ccco1 (stereo not given) | 76%

SMILES | survival
COc1cc(OC)c(NC(=O)N2CCC(CN3CCCC3)CC2)cc1Cl | 84%
CC(C)NC(=O)c1nc2ccccc2s1 | 88%
N#CCCCn1c(=O)oc2ccccc21 | 100%
O=S(=O)(Nc1ccc2oc3c(c2c1)CCCC3)c1cc(Cl)ccc1Cl | 33% (active)
COCCNC(=O)c1cnc2sc(N3CCC(C)CC3)nn2c1=O | 86%
COc1ccccc1N1CCN(C(=O)c2ccco2)CC1 | 104%
CCCN(C(=O)c1cc2c(=O)oc3ccccc3c2s1)c1cccc(Cl)c1 | 47%
CCOc1ccc(NC(=O)c2oc3ccccc3c2NC(=O)COc2cccc(OC)c2)cc1 | 78%
CCOC(=O)c1cc(-c2ccc(OC)c(S(=O)(=O)NC3CCCCC3)c2)on1 | 89%
CN(C)c1ccc(CNC(=O)C2COc3ccccc3C2)cc1 (stereo not given) | 32% (active)
CCc1ccccc1NC(=O)CN(c1ccccc1OC)S(=O)(=O)c1ccc(C)cc1 | 36% (active)
Cc1ccc(C)c(Cn2c(=O)n(C(C)C)c(=O)c3oc4ccccc4c32)c1 | 51% (active)
COc1ccc(OCC(=O)NCCS(=O)(=O)N2CCN(c3cccc(Cl)c3)CC2)cc1 | 85%
COC(=O)C1(C)NC(c2ccc(OC)cc2)C2C(=O)N(c3ccccc3)C(=O)C21 (stereo not given) | 80%
CCc1nnc(NC(=O)c2sc3nc4ccc(OC)cc4cc3c2N)s1 | 77%
CC(C)CCn1c(=O)c2sccc2n2c(CCCC(=O)NCCc3ccccc3)nnc12 | 68%
Cc1ccc(-c2c(C(=O)NCCc3ccc(Cl)cc3)oc(=O)c3ccccc23)cc1 | 51%
CC1Cc2ccccc2N1C(=O)CSc1nnnn1Cc1ccccc1 (stereo not given) | 91%
COc1ccc(Cl)cc1S(=O)(=O)N1CCN(C(=O)c2cc(-c3ccc(Br)cc3)n[nH]2)CC1 | 47% (active)
COc1cccc(CNC(=O)CSC2=Nc3ccccc3C3=NC(C(C)C)C(=O)N23)c1 (stereo not given) | 69%
Cc1ccc(C)c(CSc2cn(CCNC(=O)c3cccs3)c3ccccc23)c1 | 71%
CCC1/C(=N\O)CC(c2ccco2)NC1c1ccco1 (stereo not given) | 84%
Cc1ccc(OCc2nc3ccccc3n2CCOc2ccc(Cl)cc2)cc1 | 15% (active)

SMILES | survival
O=C(NCc1cccn1Cc1ccccc1)Nc1ccc(Br)cc1F | 66%
Cc1cccc(-c2nc3c(cnn3-c3ccccc3)c(=O)n2-c2cccc(Cl)c2)c1 | 44% (active)
COc1ccc(C2=NC3(CCCCCC3)N(CC(=O)Nc3cccc(Cl)c3)C2=O)cc1 | 68%
COc1ccc(CNC(=O)C(CC(C)C)NS(=O)(=O)c2ccc3c(c2)CCN3C(C)=O)cc1 (stereo not given) | 92%
COc1ccccc1N1CCN(C(=O)c2cc3c(=O)n(Cc4cccs4)ccc3nc2C)CC1 | 74%
CS(=O)(=O)N1CCc2cc(C(=O)NCc3ccccc3)ccc21 | 81%
COC(=O)c1ccc(NC(=O)CCOc2ccccc2)cc1 | 69%
CCc1ccc2ncc3c(-c4ccc(C)cc4)nn(CC(=O)NCc4ccccc4)c3c2c1 | 57%
Cn1nnc2c(NCc3c(F)cccc3F)ncnc21 | 80%
CCOc1ccc(NS(=O)(=O)c2ccc3[nH]cc(C(=O)NCc4ccccc4)c(=O)c3c2)cc1 | 79%
Cc1nnc(N(C)C(=O)CNC(=O)c2ccccc2)s1 | 75%
CC(=O)Nc1c(C)nn(-c2ccccc2)c1N1CCC(C(=O)NCc2ccc(F)cc2)CC1 | -1% (active)
COc1ccc(-c2csc(-c3c(N)c(C(=O)c4ccccc4)n4ccccc34)n2)cc1OC | 43% (active)
Cc1cc(C)c(NC(=O)CN2c3ccccc3S(=O)(=O)c3ccccc32)c(C)c1 | 106%
COc1ccccc1-c1nnc(SCCOc2ccccc2C)o1 | 73%
CCOC(=O)c1ccccc1NC(=O)CN1CCCN(Cc2cccc(Cl)c2)S1(=O)=O | 101%
COc1cccc(-n2nnc3c(sc4nc(C)cc(C)c43)c2=O)c1 | 91%
Cc1cc(C)cc(NC(=O)C2CCCN2S(=O)(=O)c2ccc3nc(-c4ccccc4)[nH]c3c2)c1 (stereo not given) | 38% (active)
O=C(O)c1ccc(NC(=O)c2cc3ccccc3o2)cc1 | 59%
CCc1ccc(OCC(=O)N(Cc2ccc(C(C)C)cc2)C2CCS(=O)(=O)C2)cc1 (stereo not given) | 23% (active)
Cc1cccc(Nc2c(-c3cccs3)nc3nc(C)cc(C)n23)c1 | 151%
CCOc1ccc(CCNC(=O)c2ccc(CSCc3ccccc3C)o2)cc1OCC | 112%
CCc1ccccc1NC(=O)c1nn(-c2ccc(C)cc2)c(=O)c2c1c1ccccc1n2C | 140%

SMILES | survival
COc1ccc(CNc2ncnc3c2c(-c2ccccc2)cn3-c2cccc(C)c2)cc1 | 67%
COc1cccc(C2CC(=O)Nc3c2c(=O)n(C)c2nc4ccccc4n32)c1 (stereo not given) | 67%
CCCSc1ncc(Cl)c(C(=O)Nc2ccc(OC)cc2OC)n1 | 46% (active)
CCc1nn(-c2ccccc2)c2nc(-c3ccc(O)cc3)c3cc(OC)c(OC)cc3c12 | 74%
CC1(C)OC(c2ccccc2)CC1=O (stereo not given) | 110%
CCC(=O)Nc1ccc(Cl)c(-c2nc3ccccc3[nH]2)c1 | 49% (active)
CCOC(=O)c1c(NC(=O)c2cc(CC)on2)sc(C)c1C | 144%
O=C(c1cc(-c2ccc(Br)cc2)n[nH]1)N1CCN(S(=O)(=O)c2ccc(Br)cc2)CC1 | 79%
O=C1C=C(N2CCCCC2)C2(CCCCC2)O1 | 106%
CCOc1ccc(NC(=O)Cn2cc(S(=O)(=O)c3ccc(C)cc3)c(=O)c3cc(F)ccc32)cc1 | 74%
CCCCSCCCNC(=O)C1CCN(Cc2nc(-c3cccc(Br)c3)oc2C)CC1 | 68%
Cc1n[nH]c(C)c1S(=O)(=O)N(CC(=O)NC(C)c1ccccc1)c1ccc(C(C)C)cc1 (stereo not given) | 54% (active)
CCc1cccc(NC(=O)COc2cc(=O)n(CC)c3ccccc23)c1 | 115%
COc1ccc(-c2ccnc3c(-c4ccc(F)cc4)c(C)nn23)cc1OC | 88%
Cn1c(=O)c2c(nc(SCC(=O)Nc3ccc(F)cc3)n2Cc2ccccc2F)n(C)c1=O | 140%
CCCOC(=O)c1ccc2c(c1)C(=O)N(c1ccccc1)C2=O | 78%
CC(C)c1nn2c(=O)cc(COC(=O)c3ccc(NC(=O)COc4ccccc4)cc3)nc2s1 | 98%
Cc1ccc(CCNC(=O)c2cn(C)c3ccc(S(=O)(=O)N4CCC(C)CC4)cc3c2=O)cc1 | 72%
COc1ccc(-c2nnc(SCC(=O)Oc3cc(C)ccc3C)o2)cc1 | 67%
COc1ccc(-n2cnc3cc(C(=O)NC4CCCCCC4)ccc32)cc1 | 117%
O=C1c2ccccc2-c2nc3ncnn3c(-c3ccc4c(c3)OCO4)c21 | 49% (active)
